We go through 40 molecules from PubChem BioAssay (Tox21).

“And” between values parts separate entries of the source, which are not always exact repeats. Identical values can stand only once. Results filed as inconclusive are left out. Where a call stands in place of a potency, no number is given. The source made the active and inactive calls. Calls come from the whole dose curve.
Potency is the fitted concentration of half-maximal effect.

Chain of Acetylcholinesterase (Homo sapiens) (P22303 whole entry, looked up): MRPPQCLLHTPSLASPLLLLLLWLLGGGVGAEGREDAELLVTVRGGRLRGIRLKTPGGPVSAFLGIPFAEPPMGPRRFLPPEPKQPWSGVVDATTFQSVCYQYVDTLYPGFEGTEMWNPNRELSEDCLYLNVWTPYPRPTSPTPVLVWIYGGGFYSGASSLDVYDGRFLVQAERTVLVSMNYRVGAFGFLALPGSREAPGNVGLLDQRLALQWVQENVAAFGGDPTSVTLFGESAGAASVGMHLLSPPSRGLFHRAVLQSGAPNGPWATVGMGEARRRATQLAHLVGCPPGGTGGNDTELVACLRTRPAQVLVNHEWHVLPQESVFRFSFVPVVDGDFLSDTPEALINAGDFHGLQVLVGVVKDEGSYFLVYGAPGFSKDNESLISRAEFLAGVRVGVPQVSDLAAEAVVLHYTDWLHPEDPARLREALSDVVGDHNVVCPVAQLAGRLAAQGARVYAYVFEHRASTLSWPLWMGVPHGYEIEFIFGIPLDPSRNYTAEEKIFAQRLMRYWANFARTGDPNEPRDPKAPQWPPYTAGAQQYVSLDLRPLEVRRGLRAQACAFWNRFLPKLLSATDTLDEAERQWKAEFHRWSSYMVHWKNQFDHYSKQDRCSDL

The target of the assay is Acetylcholinesterase (Homo sapiens) (UniProt P22303). Nature of the assay: Acetylcholinesterase (AChE) small molecule antagonists: colormetric cell-based qHTS assay (AID 1347395). Note: nearly all actives have a fitted effect of over 30% in size. As to conditions: SH-SY5Y cells AChE activity, colorimetric (Ellman); series mostly up to 115 µM; activity, negative = inhibition: at the top concentration. An excerpt:
National Center for Advancing Translational Sciences [NCATS]
Division of Preclinical Innovation [DPI]
U.S. Environmental Protection Agency [EPA]
National Institutes of Environmental Health Sciences [NIEHS]
National Toxicology Program [NTP]
U.S. Food and Drug Administration [FDA]
Acetylcholinesterase (AChE) is the primary cholinesterase in the body that hydrolyzes a key neurotransmitter, acetylcholine. Inhibition of AChE activity can lead to neurotoxicity. The known inhibitors include organophosphorous pesticides (OP), chemical warfare agents, drugs, and various phytochemicals.
A homogenous cell-based assay using the Amplite Colormetric acetylcholinesterase assay kit (AAT Bioquest, Sunnyvale, CA) was used to evaluate the chemicals in the Tox21 10K library that inhibit AChE activity. The assay uses 5, 5-dithiobis-(2-nitrobenzoic acid) (DTNB) to quantify the thiocholine produced from the hydrolysis of acetylthiocholine by AChE from the SH-SY5Y cells.
Tox21 Assay Protocol Summary:
For the cell-based AChE assay, 2,000 SH-SY5Y cells in 4 uL/well were dispensed into black, clear-bottom 1536-well plates using a Multidrop Combi dispenser (Thermo Scientific, MA). The assay plates were incubated overnight at 37 C to allow cells to attach to the wells, followed by the transfer of 23 nL of compound or DMSO (vehicle control) by a Pintool Station (Wako Automation, CA). The plates were incubated for 30 min at 37 C and 5% CO2, followed by the addition of 4 uL of detection cocktail solution (DTNB, acetylthiocholine) into each well using a Flying Reagent Dispenser (Beckman Coulter, CA) and then 90 min incubation at 37 C.
On the technique in general: Quantitative high-throughput screening tests each substance at several concentrations.
As for `N#Cc1cc(Br)c(O)c(Br)c1`, the Potency entry is “inactive”.

`CC1(C)C(C=C(Cl)Cl)C1C(=O)OC(C#N)c1cccc(Oc2ccccc2)c1` (stereo not given): the Potency entry was “inactive”.

`CNC(=O)N(C)c1nnc(C(C)(C)C)s1`: the Potency result is “inactive”.

For `Cc1cc(Cl)ccc1OCCCC(=O)O`, the Potency result is “inactive”.

Consider `Cc1ccc2c(c1N)C(=O)c1ccccc1C2=O`, for which the Potency result is “inactive”.

For the molecule `CCC(C)(c1ccc(O)cc1)c1ccc(O)cc1`, the Potency result was “inactive”.

For the molecule `OCC(O)CO`, the Potency result was “inactive”.

Turning to `NNC(N)=S`, the Potency result is “inactive”.

Turning to `C=CCN(CC=C)C(=O)C(Cl)Cl`, the Potency entry was “inactive”.

For the molecule `O=[N+]([O-])c1c(Cl)c(Cl)c(Cl)c(Cl)c1Cl`, the Potency was 39.8 µM (active) and 31.7 µM (active).

In the case of `CCN(N=O)C(N)=O`, the Potency entry was “inactive”.

Take `CC(C)(c1cc(Cl)c(O)c(Cl)c1)c1cc(Cl)c(O)c(Cl)c1`: the Potency result is “inactive”.

Take `N#CC(Br)Br`: the Potency result was “inactive”.

Take `COc1ccc(C=O)cc1`: the Potency entry was “inactive”.

Regarding `Nc1ccncc1`, the Potency entry was “inactive”.

For `CN(C)c1ccc(C(=O)c2ccc(N(C)C)cc2)cc1`, the Potency entry was “inactive”.

For `Clc1nc(Cl)nc(Cl)n1`, the Potency result is “inactive”.

For the molecule `C#C[C@]1(O)CC[C@H]2[C@@H]3CCC4=CC(=O)CC[C@]4(C)[C@H]3CC[C@@]21C`, the Potency entry was “inactive”.

In the case of `Cc1cc(C)cc(C)c1`, the Potency entry is “inactive”.

As for `Nc1ccc(Cl)cc1N`, the Potency entry is “inactive”.

`CCCCC(CC)COC(=O)c1ccc(C(=O)OCC(CC)CCCC)c(C(=O)OCC(CC)CCCC)c1` (stereo not given): the Potency entry is “inactive”.

On to `CCCCCc1cc(O)cc(O)c1`, for which the Potency result was “inactive”.

Regarding `CCCCCCOC(=O)c1ccccc1C(=O)OCCCCCC`, the “activity, negative = inhibition” value was -1.49% (inactive).

In the case of `CC(C)NC(C)C`, the Potency entry is “inactive”.

With `c1ccc(-c2cccc(-c3ccccc3)c2)cc1`, the Potency result is “inactive”.

Regarding `Cc1ccccc1[N+](=O)[O-]`, the Potency result was “inactive”.

On to `CCCCCCCCC(=O)NCc1ccc(O)c(OC)c1`, for which the Potency entry is “inactive”.

As for `Nc1c(Cl)cc([N+](=O)[O-])cc1Cl`, the Potency result is “inactive”.

`O=C(NC(=O)c1c(F)cccc1F)Nc1ccc(Cl)cc1`: the Potency result is “inactive”.

For `Brc1ccc(Oc2cc(Br)c(Br)cc2Br)c(Br)c1`, the Potency result was “inactive”.

For the molecule `CC(C)C(=O)OCC(C)(C)C(OC(=O)C(C)C)C(C)C` (stereo not given), the “activity, negative = inhibition” value is -2.23% (inactive).

As for `c1ccc(N=Nc2ccccc2)cc1`, the Potency entry was “inactive”.

On to `CCC(=O)O[C@H]1CC[C@H]2[C@@H]3CCC4=CC(=O)CC[C@]4(C)[C@H]3CC[C@]12C`, for which the Potency result was “inactive”.

On to `CC(O)CCO` (stereo not given), for which the Potency result was “inactive”.

For the molecule `NC(=S)Nc1ccccc1`, the Potency result was “inactive”.

Turning to `c1ccc(NNc2ccccc2)cc1`, the Potency entry was “inactive”.

Take `COP(=S)(OC)Oc1cc(Cl)c(Cl)cc1Cl`: the Potency result was “inactive”.

Regarding `C=CCc1ccc(OC)cc1`, the Potency entry is “inactive”.

For the molecule `Oc1cc(Cl)ccc1Oc1ccc(Cl)cc1Cl`, the Potency result is “inactive”.

As to `CCN(CC)C(=O)SCc1ccc(Cl)cc1`, the Potency entry is “inactive”.
